Consider 13 compounds from PubChem BioAssay (NCI).

Compounds without any hit were thinned out: in the full panel of roughly 83,000, 20% have a hit.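 Percent growth is the endpoint: 0 to 100 indicates growth inhibition (40 means 60% inhibition), 0 means no net growth, and negative values indicate cell death.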 A number with no mark means an inactive call. Active and inactive are the calls of the source. The calls were made as follows: active = growth percent below 10; inactive = the rest.

Some test systems named below: SR leukemia; RPMI-8226 leukemia; OVCAR-8 ovarian; OVCAR-5 ovarian; OVCAR-4 ovarian; SK-OV-3 ovarian; IGROV1 ovarian; OVCAR-3 ovarian; HS 578T breast; NCI/ADR-RES ovarian.
Experiment in all cases: NCI-60 one-dose screen, 48 h (100 = growth as untreated, 0 = no growth, -100 = all killed)
Common to all, as to details: 10 µM unless noted

For `CCN1C(=O)N(CC)C2Nn3c(s/c(=C\c4ccccc4Br)c3=O)=NC21` (stereo not given), the growth is 15.7% in the assay with SR leukemia; 35.4% in the assay with RPMI-8226 leukemia; 15.4% in the assay with OVCAR-8 ovarian; 28.9% with OVCAR-5 ovarian; 47.5% with OVCAR-4 ovarian; 44.7% in the assay on SK-OV-3 ovarian. Also, the growth was 25.7% in the assay on IGROV1 ovarian, -7.24% (active) with OVCAR-3 ovarian, 11.4% in the assay on HS 578T breast and 5.54% (active) with NCI/ADR-RES ovarian.

In the case of `CC1(C)CC[C@]2(CO)CC[C@]3(C)[C@H](CC[C@@H]4[C@@]5(C)CCCNC(C)(C)[C@@H]5CC[C@]43C)[C@H]2[C@H]1O`, the growth was 10.5% with SR leukemia; 31.4% in the assay on RPMI-8226 leukemia; 95% in the assay with OVCAR-8 ovarian; 92.8% in the assay with OVCAR-5 ovarian; 89.7% in the assay with OVCAR-4 ovarian; 92.5% in the assay on SK-OV-3 ovarian. Moreover, the growth with IGROV1 ovarian is 82.3%; in the assay with OVCAR-3 ovarian it was 94.3%; in the assay on HS 578T breast, 83.5%; in the assay on NCI/ADR-RES ovarian, 93.1%.

`CCOC(=O)c1[nH]c2c(c1C)-c1[nH]c(=O)c(S(=O)(=O)c3ccccc3)cc1SC2`: the growth in the assay on SR leukemia is 39.4% [100 µM]; with RPMI-8226 leukemia, 33.3% [100 µM]; in the assay with OVCAR-8 ovarian, 25.3% [100 µM]; in the assay on OVCAR-5 ovarian it was 89.6% [100 µM]; in the assay with OVCAR-4 ovarian, 5.79% [100 µM] (active); in the assay on SK-OV-3 ovarian it was 59.8% [100 µM]. Moreover, the growth in the assay on IGROV1 ovarian was 48.7% [100 µM]; with OVCAR-3 ovarian it was -15.1% [100 µM] (active); in the assay with HS 578T breast, 28.1% [100 µM]; with NCI/ADR-RES ovarian it was 59.7% [100 µM].

With `Nn1c(=O)c(=O)[nH]c2c(cnn2-c2ccccc2)c1=O`, the growth with SR leukemia is 94.5%; in the assay with RPMI-8226 leukemia, 103%; in the assay with OVCAR-8 ovarian, 97.3%; with OVCAR-5 ovarian, 108%; in the assay on OVCAR-4 ovarian it was 118%; with SK-OV-3 ovarian, 102%. The growth was 118% in the assay on IGROV1 ovarian, 107% in the assay with OVCAR-3 ovarian, 111% in the assay with HS 578T breast and 106% with NCI/ADR-RES ovarian.

Consider `CCN(CC)CCN1C(=O)c2c(c(C)c3c(oc4ccc(OC)cc43)c2C)C1=O`, for which the growth in the assay on SR leukemia was 110%; in the assay on RPMI-8226 leukemia it was 92.5%; in the assay with OVCAR-8 ovarian, 79.9%; in the assay with OVCAR-5 ovarian it was 88.9%; in the assay with OVCAR-4 ovarian, 103%; with SK-OV-3 ovarian, 111%. Further, the growth with IGROV1 ovarian was 87.2%; in the assay with OVCAR-3 ovarian, 115%; in the assay on HS 578T breast it was 101%; with NCI/ADR-RES ovarian, 82.6%.

As to `COc1ccc(N2CCC(=S)NC2=S)cc1`, the growth in the assay with SR leukemia is 112%; in the assay on RPMI-8226 leukemia, 103%; in the assay on OVCAR-8 ovarian it was 99.1%; with OVCAR-5 ovarian, 104%; in the assay with OVCAR-4 ovarian, 90.1%; in the assay on SK-OV-3 ovarian, 116%. Besides, the growth in the assay with IGROV1 ovarian was 105%; in the assay with OVCAR-3 ovarian it was 103%; in the assay with HS 578T breast, 105%; with NCI/ADR-RES ovarian, 103%.

As for `CCN1C(=O)N(CC)C2C1NN=c1s/c(=C3\C(=O)N(CC(C)C)c4ccccc43)c(=O)n12` (stereo not given), the growth in the assay on SR leukemia was 17.7%; in the assay with RPMI-8226 leukemia it was 17.5%; with OVCAR-8 ovarian it was 9.28% (active); in the assay on OVCAR-5 ovarian it was 30.3%; in the assay on OVCAR-4 ovarian, 44.6%; with SK-OV-3 ovarian it was 45.1%. Further, the growth in the assay on IGROV1 ovarian is 19%; with OVCAR-3 ovarian, 5.65% (active); in the assay with HS 578T breast it was 18%; in the assay on NCI/ADR-RES ovarian it was 5.71% (active).

Turning to `Cn1cc(-c2nn3cc(-c4cccs4)nc3s2)c2cc(F)ccc21`, the growth in the assay with SR leukemia is 11.8%; in the assay with RPMI-8226 leukemia, 31.2%; with OVCAR-8 ovarian it was 51.4%; in the assay with OVCAR-5 ovarian, 42.7%; with OVCAR-4 ovarian, 60.5%; in the assay on SK-OV-3 ovarian it was 44.9%. Also, the growth was 35.3% in the assay with IGROV1 ovarian, 5.2% (active) in the assay on OVCAR-3 ovarian, 1.66% (active) with HS 578T breast and 21.1% in the assay on NCI/ADR-RES ovarian.

For `COc1ccc(/C=C2\CN(C(=O)C(Cl)Cl)C/C(=C\c3ccc(OC)cc3)C2=O)cc1`, the growth in the assay on SR leukemia is 1.01% (active); in the assay with RPMI-8226 leukemia, -14.3% (active); in the assay with OVCAR-8 ovarian, 19%; in the assay on OVCAR-5 ovarian, 9.63% (active); in the assay on OVCAR-4 ovarian, 3.73% (active); in the assay with SK-OV-3 ovarian it was 41.6%. The growth was -50.7% (active) with IGROV1 ovarian, -75.3% (active) with OVCAR-3 ovarian, 17.8% with HS 578T breast and 11.6% with NCI/ADR-RES ovarian.

Turning to `Cc1cccc2c1C[C@@]1(C2=O)C(c2ccc(C(C)(C)C)cc2)=NOS1=O` (stereo not given in full), the growth in the assay with SR leukemia is 71%; in the assay with RPMI-8226 leukemia, 69.4%; in the assay on OVCAR-8 ovarian, 89.2%; in the assay with OVCAR-5 ovarian, 112%; in the assay on OVCAR-4 ovarian it was 86.3%; in the assay with SK-OV-3 ovarian, 98.4%. The growth in the assay on IGROV1 ovarian was 64.5%; with OVCAR-3 ovarian, 92.1%; with HS 578T breast, 87.2%; with NCI/ADR-RES ovarian, 86%.

`C[C@H](C(=O)N(CCc1ccc(Cl)c(Cl)c1)Cc1cncs1)[C@@H]1CC[C@H](C[C@H](C)n2cc(CN3CCC(c4ccc(Cl)cc4)CC3)nn2)O1`: the growth is -44.7% (active) with SR leukemia; 91.7% in the assay with RPMI-8226 leukemia; 91% in the assay on OVCAR-8 ovarian; 97% with OVCAR-5 ovarian; 92.6% with OVCAR-4 ovarian; 103% in the assay with SK-OV-3 ovarian. In addition, the growth is 101% with IGROV1 ovarian, 105% in the assay on OVCAR-3 ovarian, 98.7% with HS 578T breast and 105% with NCI/ADR-RES ovarian.

For the compound `CCS/C(Nc1ccccc1)=C(\C#N)C(=O)Nc1ccc(OC)cc1`, the growth with SR leukemia is 6.62% (active); in the assay with RPMI-8226 leukemia, 25.2%; with OVCAR-8 ovarian, 31.2%; in the assay on OVCAR-5 ovarian, 63.1%; in the assay on OVCAR-4 ovarian, 66.7%; in the assay on SK-OV-3 ovarian it was 22.4%. The growth was 55.7% in the assay on IGROV1 ovarian, -12.1% (active) with OVCAR-3 ovarian, 27.4% with HS 578T breast and -0.669% (active) in the assay on NCI/ADR-RES ovarian.

Consider `CCCCNC(=O)c1cc([N+](=O)[O-])cc(C2CCCCC2)c1O`, for which the growth with SR leukemia was 84.1%; in the assay with RPMI-8226 leukemia, 17%; in the assay with OVCAR-8 ovarian, 43.9%; with OVCAR-5 ovarian, 78.6%; in the assay on OVCAR-4 ovarian, 14.3%; with SK-OV-3 ovarian, 40.3%. For the same compound, the growth in the assay on IGROV1 ovarian was 43.2%; in the assay on OVCAR-3 ovarian it was 23.1%; with HS 578T breast, 48.3%; with NCI/ADR-RES ovarian it was 49.6%.
